High-throughput results: PubChem BioAssay, several laboratories
SKKanGAS inh: S. pyogenes SKKanGAS growth inhibitors in kanamycin, primary screen, streptokinase expression inhibitor project, SKKanGAS strain, BacTiter-Glo luminescence; 6 h; inhibition, % at 7.5 µM; hit rate 1.3% among 300,000;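 active = mean replicate score, as percent of positive control median, at least 50; inconclusive = mean below 50 but one replicate at or above 50; inactive = mean and every replicate below 50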;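 also: strain carries kanamycin resistance gene driven by streptokinase promoter and grows in 40 µg/ml kanamycin; loss of luminescence reflects streptokinase promoter inhibition or plain growth inhibition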
NLRP3 yeast inh: NALP3 inflammasome inhibitors in reconstituted yeast, primary screen, luminescence, uHTS; hit rate 0.39% among 330,000; Yeast reconstituted NLRP3/ASC/caspase-1, beta-gal luminescence, 24 h; inhibition, % at 10 µM;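 active = inhibition of 50% or more; inactive = inhibition below 50%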
TIM10 inh: growth inhibitors of isogenic TIM10 control yeast, primary screen, counter-screen for tim10-1 yeast inhibitor project, luminescence, uHTS. S. cerevisiae TIM10 strain growth, BacTiter-Glo luminescence, 24 h. inhibition, % at 10 µM. hit rate 1.4% among 330,000. AID 463195, 2010;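 active = inhibition of 40% or more at the single tested concentration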;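 also: wild-type TIM10 isogenic control strain grown at permissive 25 °C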
tim10-1 inh: growth inhibitors of tim10-1 mutant yeast, primary screen, luminescence, uHTS. S. cerevisiae tim10-1 ts strain growth, BacTiter-Glo, 24 h. inhibition, % at 20 µM. hit rate 2.2% among 330,000;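 active = inhibition of at least 40%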;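 also: mutant grown at 25 °C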
tim23-1 inh: growth inhibitors of tim23-1 mutant yeast, primary screen, luminescence, uHTS; S. cerevisiae tim23-1 growth, BacTiter-Glo luminescence, 24 h; inhibition, % at 20 µM; hit rate 1.3% among 330,000; AID 463212, 2010;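 active = growth inhibition of the mutant yeast at or above 50%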;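 also: temperature-sensitive mutant grown at 25 °C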
TIM10 conf: growth inhibitors of wild-type TIM10 yeast, confirmation, counter-screen for tim10-1 synthetic lethality project, single concentration, luminescence, S. cerevisiae; shares compounds with TIM10 inh; S. cerevisiae tim10 strain growth, BacTiter-Glo luminescence, 24 h; inhibition, % at 10 µM; hit rate 63% among 4,600; AID 463215, 2010;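 active = inhibition of yeast growth at or above a set limit in either of two replicates at 10 µM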; also: this counterscreen used the strain with wild-type TIM10
Large screens that a line does not name were inactive (follow-up assays come after a bar, where shown). In the library only some 4.6% were active in any assay of this set; here they are far more common.

CCCC(=O)N1CCN(c2ccc(NC(=O)c3cccs3)cc2Cl)CC1	TIM10 inh 46 | TIM10 conf inactive
CC(=O)Nc1sc(C)c(C)c1C(=O)OCC(=O)N(CCC#N)c1cc(C)cc(C)c1	none (no result: SKKanGAS inh)
N/C(Cc1cccc2ccccc12)=N\OC(=O)Cc1cccs1	TIM10 inh 49 | TIM10 conf 38
COC(=O)c1ccc(COc2ccc(/C=C(\C#N)c3nc4ccccc4[nH]3)cc2OC)o1	TIM10 inh 54 | TIM10 conf 33
COc1ccc(CNCC(O)(c2ccccc2)c2ccc(Cl)cc2)cc1 (centres undefined)	none
O=C(Nc1nccs1)c1ccc(-c2ccccc2Cl)o1	TIM10 inh 47 | TIM10 conf inactive
CC(/C=C/c1ccc2c(c1)OCO2)=N/NC(=O)c1ccncc1	none
NNC(=O)c1cccc(COc2ccc(Br)cc2)c1	none
CC(c1ccco1)N(C(=O)c1ccccc1NS(=O)(=O)c1cc([N+](=O)[O-])ccc1Cl)c1ccccn1 (centres undefined)	TIM10 inh 45 | TIM10 conf 34
CCCCCCCCCCOC(=O)Cn1c(COc2cccc(C)c2)[n+](C)c2ccccc21	SKKanGAS inh 101, TIM10 inh 51 | TIM10 conf 34
COc1ccc(C(C)=O)cc1COC(=O)C1CC(=O)N(Cc2ccccc2)C1 (centres undefined)	none
Cc1ccc(C)c(Oc2coc3cc(OC(=O)c4cccs4)ccc3c2=O)c1	TIM10 inh 40 | TIM10 conf inactive
CC(=O)Nc1sc2c(c1-c1nc3ccccc3s1)CN(C(C)C)CC2	TIM10 inh 65 (no result: SKKanGAS inh) | TIM10 conf inactive
CCS(=O)(=O)c1ncc(Cl)c(C(=O)Nc2ccc(C)cc2)n1	none
CCOC(=O)c1nc(C)nc(Sc2n[nH]c(-c3ccccc3)n2)c1C	none
Cc1cc(NC(=O)c2ccccc2F)n(-c2nc3ccccc3[nH]2)n1	SKKanGAS inh inconclusive
Cc1nc2c(ccc3nc(NC(=O)Cc4ccccc4)sc32)s1	TIM10 inh 42 | TIM10 conf 45
COc1ccccc1N1CC(C)(C)C(=O)N(C(=O)c2ccc(C)cc2)C1=S	TIM10 inh 43 | TIM10 conf 45
Cc1cc(C(F)(F)F)c2c(C)nn(-c3ccccc3)c2n1	none
N/C(=N\OC(=O)COc1ccc(Cl)cc1)c1ccc(Cl)cc1	none
CCC(CC)C(=O)OCC(=O)NC12CC3CC(CC(C3)C1)C2	none
COc1ccc(-c2nc(C#N)c(N3CCc4ccccc4C3)o2)cc1OC	none
CC(C)c1ccc(CN(C)C(=O)c2ccc(S(=O)(=O)NCc3ccco3)cc2)cc1	none (no result: SKKanGAS inh)
O=Cc1ccc2cccnc2n1	none
NC(=O)c1c[nH]c2ccccc12	none
Cc1ccc(CNC(=O)c2ccc(NC(=O)C3=CSCCO3)cc2)cc1	none
Cc1ccc(N(C(=O)c2snc(C(N)=O)c2N)C(C(=O)NC2CCCC2)c2ccco2)cc1 (centres undefined)	none
O=C(O)c1ccc(Nc2nc(-c3ccc([N+](=O)[O-])cc3)nc3ccccc23)cc1	none
N/C(=N\OC(=O)/C=C/c1ccccc1Cl)c1ccncc1	none
CSc1ccc(C(=O)C2CCCN(C(=O)c3ccc4c(c3)no[n+]4[O-])C2)cc1 (centres undefined)	TIM10 inh 46 | TIM10 conf 35
CCCCn1c(N)c(N(CC(C)C)C(=O)CSC(C)C(=O)Nc2cc(C)on2)c(=O)[nH]c1=O (centres undefined)	none
Cc1ccc(C(C)C)c(OCC(=O)NNC(=O)Cc2ccc(S(=O)(=O)N3CCOCC3)s2)c1	none (no result: SKKanGAS inh)
Cc1cc(-c2cc(C(=O)NC3CCCC3)on2)nc(NC2CCCC2)n1	none
CCOC(=O)Oc1ccc2c(=O)c(Oc3cc(C)cc(C)c3)coc2c1	TIM10 inh 44 | TIM10 conf inactive
O=S(=O)(c1ccc2c(c1)OCCO2)N1CCN(Cc2ccccc2)CC1	TIM10 inh 43 | TIM10 conf inactive
Cc1ccc(S(=O)(=O)NCCC(=O)NCC(=O)Nc2c(C)cccc2C)cc1C	none
CN(c1ccc(C(=O)N/N=C/c2cccc([N+](=O)[O-])c2)cc1)S(=O)(=O)c1ccccc1	none
Cc1cccc(N2CCN(C(c3ccccc3)c3nnnn3C(C)(C)C)CC2)c1C (centres undefined)	TIM10 inh 41 | TIM10 conf inactive
Cc1cc(C(=O)N/N=C/c2ccc([N+](=O)[O-])o2)c(C)o1	TIM10 inh 41 | TIM10 conf inactive
CCn1cc(/C=C(\NC(=O)c2cc(OC)c(OC)c(OC)c2)C(=O)NCCN2CCOCC2)c2ccccc21	TIM10 inh 97 | TIM10 conf inactive
Cc1ccc(CN(c2ccc(C(=O)N3CCCC3)cc2)S(C)(=O)=O)cc1	SKKanGAS inh 67, TIM10 inh 44 | TIM10 conf 47
CN(C(=O)c1cnc(N2CCN(c3ncccn3)CC2)c2ccccc12)c1ccc(Cl)cc1	TIM10 inh 52 | TIM10 conf 28
COc1ccc(Cl)cc1NC(=O)CN(C)C(=O)c1cc2ccccc2cc1O	none
Cc1ccc(S(=O)(=O)Nc2ccc(-c3csc(-c4ccccc4)n3)cc2)cc1	none
N#C/C(=C\c1ccc(C(=O)O)cc1)S(=O)(=O)c1cc(Br)ccc1Br	TIM10 inh 42 | TIM10 conf inactive
COc1ccc(/C=N/NC(=O)c2ccoc2C)cc1COc1ccc(Cl)cc1	TIM10 inh 51 | TIM10 conf inactive
CC(C)(C)n1cnc2cc(NC(=O)c3ccccc3)ccc21	TIM10 inh 58 | TIM10 conf 64
CCC(O)(c1ccc(OC)cc1)C(CN1CCOCC1)c1ccccc1 (centres undefined)	none (no result: SKKanGAS inh)
C=CCn1c(O)c(N=Nc2ccccc2O)c2ccccc21	TIM10 inh 49 (no result: SKKanGAS inh) | TIM10 conf 65
O=C(c1ccccc1)c1cccc(NC(=O)c2ccco2)c1	TIM10 inh 53 | TIM10 conf 60
Cc1noc(C(=O)Nc2ccc3c(c2)OCO3)c1Cl	TIM10 inh 97 | TIM10 conf inactive
COc1ccccc1Oc1ccc(Oc2ccccc2OC)cc1	none
CCN(CC)Cc1ccc(OC)c(Cl)c1	none
C[C@H](NC(=O)c1cccc([N+](=O)[O-])c1)C(=O)OCC(=O)c1ccccc1Br	none (no result: SKKanGAS inh)
O=C(CN(C(=O)Cn1nnc(-c2ccc(F)cc2)n1)c1ccc(F)cc1)NC1CCCC1	none
